Hit rate of the full screen: of about 52,000 compounds, about 1,700 (3.3%) were called active. What follows is part of a selection rich in actives, with near analogues and random picks from the rest. A number with no mark means an inactive call. Rule as the data show it: active = survival mostly below about 52% (no sharp cut-off); inactive = mostly above about 56%.

The test system of this experiment is Wild type. Description: growth inhibition of S. aureus wild type versus tarO mutant, primary screen, teichoic acid synthesis inhibitors, RN4220, OD600 (AID 463173). Conditions: S. aureus RN4220 wild type/DeltatarO growth, OD600, 18 h, stronger effect = lower value, screened at 18.75 µg/mL (by protocol).
On to `CCc1ccc(S(=O)(=O)NCc2cccn2Cc2cccc(C)c2)cc1`, for which the survival was 71%.
The result for `Cc1ccc(CNC(=O)c2ccc3c(O)c(S(=O)(=O)c4ccccc4)c(=O)[nH]c3c2)cc1` reads 83%.
Regarding `COc1ccc(NC(=O)CCc2nc3cccnc3n2-c2ccccc2)c(OC)c1`, the survival is 68%.
The result for `COc1ccc(Br)cc1[C@@H]1Nc2ccc(C(=O)O)cc2[C@@H]2C=CC[C@@H]21` reads 65%; that for `CCn1c(Cc2ccccc2)nnc1SCC(=O)N(C)C1CCCCC1`, 108%; that for `CCOc1ccc(CCNC(=O)c2cc3c(s2)-c2c(C)cccc2OC3)cc1`, 90%.
Turning to `COC(=O)c1ccc(NC(=O)c2cc(S(=O)(=O)N3CCOCC3)cn2C)cc1`, the survival is 84%.
The figure for `CCc1ccc2ncc3c(-c4ccc(C)cc4)nn(CC(=O)NCc4ccccc4)c3c2c1` is 65%.
With `COC(=O)C(CCSC)NC(=O)Cn1ncc2c([nH]c3ccccc32)c1=O` (stereo not drawn), the survival is 47%.
The figure for `Cc1ccccc1Cn1nnc2sc3c(c2c1=O)CCCC3` is 0% (active).
Take `Cc1ccc(CN2CCC(CNc3ncnc4onc(-c5ccc(Cl)cc5)c34)CC2)cc1`: the survival is 77%.
The result for `CCOc1cccc2sc(=NC(=O)c3ccc(S(=O)(=O)N4CCOCC4)cc3)n(C)c12` reads 83%; that for `S=c1nc[nH]c2c1oc1ccccc12`, 96%.
With `Cn1c(=O)c(=O)n(C)c2cc(NS(=O)(=O)c3ccc(Br)cc3)c(Cl)cc21`, the survival was 65%.
For `CN(Cc1ccccc1)C(=O)CSc1nc(-c2ccc(F)cc2)cc(C(F)(F)F)n1`, the survival was -4% (active).
On to `O=C(Nc1c[nH]c2cc(Cl)ccc2c1=O)N1CCCCC1`, for which the survival was 85%.
The result for `CCOc1cccc2sc(NC(=O)c3ccc(S(=O)(=O)N4CCCCC4C)cc3)nc12` (stereo not drawn) reads 10% (active); that for `COc1ccc(CNC(=O)c2ccc(CS(=O)Cc3ccccc3Cl)o2)cc1` (stereo not drawn), 95%; that for `CCOC(=O)c1[nH]c2ccccc2c1N=CN(C)C`, 104%.
`Cc1ccc2c(c1)-c1c(c(C(=O)NCCc3ccccc3)nn1C)CS2`: the survival was 10% (active).
For `CCc1ccccc1N(C)C(=O)c1cc2c(Cl)nc3ccc(C)cc3c2s1`, the survival is 0% (active).
The result for `O=C(NCc1cccc(Cl)c1)c1cc2ccc3cccnc3c2[nH]1` reads 82%; that for `COc1ccc(Nc2ncc3c(n2)CCN(Cc2ccc(Br)s2)C3)c(OC)c1`, 127%.
The figure for `CN(C)c1ccc(CNC(=O)c2cc3cc(S(=O)(=O)N4CCCCC4)ccc3n2C)cc1` is 0% (active).
`CCOC(=O)C(C)(C)Sc1nnc(COc2ccccc2)n1CC`: the survival was 100%.
The result for `Oc1ccc(Cl)cc1C1=Nc2ccccc2N=C(c2cccc(Br)c2)C1` reads 137%; that for `CCOC(=O)c1cnc2ccccc2c1NCCc1ccc(OC)c(OC)c1`, 53%.
As to `CCc1ccccc1NC(=O)COC(=O)c1cn(CC)c2nc(C)ccc2c1=O`, the survival was 83%.
For `Cc1ccc2[nH]c(CSc3nnc(NC(=O)c4ccc(Cl)cc4)s3)cc(=O)c2c1`, the survival was 71%.
The figure for `CCCCc1ccc(NC(=O)c2ccc3c(c2)CCN3S(=O)(=O)CC)cc1` is 80%; for `Cn1c(=O)sc2cc(NS(=O)(=O)c3ccc(C(C)(C)C)cc3)ccc21` it is 73%; for `CCCN(CCC)CC(O)Cn1cc(/C=C/C(=O)c2ccc(Br)cc2)c2ccccc21` (stereo not drawn) it is 85%.
Turning to `CCn1c(CN2CCCCC2)nc2cc(NC(=O)COc3ccc([N+](=O)[O-])cc3)ccc21`, the survival was 79%.
The figure for `O=C(Nc1ccccc1F)c1oc2ccccc2c1NC(=O)c1c(F)cccc1F` is 53%; for `COc1ccc(CCNC(=O)CCSCc2ccccc2Cl)cc1OC` it is 88%; for `Cc1noc(C)c1S(=O)(=O)NCCc1csc2nc(-c3ccc(Cl)cc3)nn12` it is 72%.
The figure for `COc1ccc(C2CC(=O)c3cc(-c4nc(-c5cccc(Cl)c5)cs4)c(=O)[nH]c3C2)cc1` (stereo not drawn) is 67%; for `CCOc1ccccc1NC(=O)N1c2ccccc2Sc2ccccc21` it is 61%.
`COc1cccc(CNC(=O)C(NS(=O)(=O)c2cccs2)C(C)C)c1` (stereo not drawn): the survival was 94%.
`CN(C)c1ccc(C(CNS(=O)(=O)c2ccccc2)N2CCc3ccccc32)cc1` (stereo not drawn): the survival was 80%.
The result for `CCCCn1cnc2cc(NC(=O)c3cc(OC)c(OC)c(OC)c3)ccc21` reads 79%; that for `CCc1ccc(CNC(=O)CSc2c3c(nc4ccc(Cl)cc24)CCCC3)cc1`, 76%; that for `Cc1ccc(-c2nc3ccccn3c2Nc2ccccc2C)s1`, 11% (active).
The figure for `CC(C)N(C(=O)CSc1nc2ccc(Cl)cc2[nH]1)c1ccccc1` is 81%; for `COc1ccc(NC(=O)c2c(NC(=O)C(F)(F)F)sc3c2CCCCC3)cc1` it is -1% (active); for `CCc1cc(=O)[nH]c(SCc2nc(-c3ccccc3)no2)n1` it is 87%.
The result for `CC(C)c1ccc(C(=O)Nc2ccc(-c3nc4ccccc4s3)c(Cl)c2)cc1` reads 141%; that for `O=C(CCSCc1ccccc1Cl)NCCc1ccccc1`, 74%.
With `CCc1ccccc1NC(=O)CC1NCCNC1=O` (stereo not drawn), the survival was 87%.
In the case of `O=C1c2[nH]nc(-c3ccc(F)cc3)c2C(c2ccccc2F)N1c1ccccc1` (stereo not drawn), the survival is 4% (active).
With `CC1CCCCN1CC(=O)N1CCN(C(=O)CN2CCCCC2C)CC1` (stereo not drawn), the survival was 106%.
The result for `Cc1ccn2c(Nc3ccccc3C)c(-c3cccnc3)nc2c1` reads 71%; that for `Cc1cccc(N2CCN(C(=O)C3CCN(c4ncnc5c4nc4n5CCCCC4)CC3)CC2C)c1` (stereo not drawn), 1% (active).
Take `CCCCC1CCC(C(=O)N2CC(=O)Nc3ccc(F)cc3C2c2ccc(F)cc2)CC1` (stereo not drawn): the survival was 77%.
The result for `COc1ccc(CNC(=O)c2ccc3nc(CCc4ccccc4)oc3c2)cc1` reads -2% (active); that for `COC(=O)c1cc2oc3ccccc3c2n1Cc1cccc(C)c1`, 3% (active); that for `O=C(CCN1CCCCC1)c1ccccc1`, 92%.
The result for `COc1cccc(CNC(=O)c2ccc(NC(=O)N3CCCCc4ccccc43)cc2)c1OC` reads 73%; that for `Cc1cc(OCCn2c(C3CC(=O)N(Cc4ccc(F)cc4)C3)nc3ccccc32)ccc1Cl` (stereo not drawn), -15% (active).
The figure for `CC(=O)c1ccc(NC(=O)CC2Nc3cc(C)c(C)cc3NC2=O)cc1` (stereo not drawn) is 78%.
For `CC(CC(=O)Nc1ccc(Br)cc1F)S(=O)(=O)c1ccc2c(c1)NC(=O)CO2` (stereo not drawn), the survival was 63%.
The result for `On1c2c(c3c4nonc4ccc31)CCCC2` reads 8% (active).
The figure for `COc1ccc(NC(=O)CSc2ccc(-c3cccs3)nn2)cc1` is 89%; for `O=C(Nc1cc2c(cc1C(=O)c1ccccc1)OCCO2)c1ccc(Br)cc1` it is 86%.
The figure for `Cc1cccc(Cc2c(C)nc3nc(SCc4ccccc4Cl)nn3c2C)c1` is -5% (active); for `Cc1ccc(-c2nc(S(=O)(=O)c3ccc(C)cc3)c(N3CCN(c4ccccc4)CC3)o2)cc1` it is 104%; for `Cc1cccc(C(=O)OCc2cc(=O)n3ccsc3n2)c1` it is 71%.
Regarding `Cc1ccc(S(=O)(=O)C2(C(=O)Nc3ccc(Cl)c(C(F)(F)F)c3)CC2)cc1`, the survival is 41% (active).
The result for `Cc1ccc(-c2cc(C(=O)Oc3ccccc3)c3cccc(C)c3n2)cc1` reads 13% (active); that for `CC(C)N(C(=O)CN1CCN(Cc2ccccc2)CC1)C(C)C`, 107%.
The figure for `CCN(CC)CCNC(=O)c1ccc(-n2c(-c3ccccc3)cc3c2CCCC3)cc1` is 2% (active); for `Cc1ccc(NC(=O)CN2C(=O)C(C)(C)c3ccccc32)cc1` it is 77%.
Consider `CN1C(=O)CC(=O)N(C)c2cc(S(=O)(=O)N(C)Cc3ccccc3)ccc21`, for which the survival was 24%.
The figure for `Cc1cc(NC(=O)c2ccccc2Cl)ccc1NC(=O)c1ccccc1` is 85%; for `COc1ccc(CCNC(=O)c2ccc3c(c2)N(Cc2ccc(Cl)cc2)C(=O)c2ccccc2S3)cc1OC` it is 55%.
The figure for `O=C(CC1N=C2c3ccccc3N=C(SCC(=O)Nc3ccccc3F)N2C1=O)NCc1cccs1` (stereo not drawn) is 73%; for `COc1ccc(OCCn2cc(C(=O)C3CCCCC3)c3ccccc32)cc1` it is 31%.
The figure for `Cc1cc(Nc2ccc(C(=O)O)c(O)c2)n2ncnc2n1` is 72%; for `Cc1cccn2c(=O)c3cc(C(=O)Nc4ccc(Cl)c(Cl)c4)sc3nc12` it is 71%.
On to `O=C(c1ccc(Cl)cc1)n1nc(-c2ccco2)nc1NCc1cccs1`, for which the survival is 87%.
In the case of `COc1cccc(CNC(=O)CCn2c(=O)c3cccn3c3cccnc32)c1`, the survival is 87%.
Consider `COc1cccc(C(=O)Nc2cc3c(cc2C(=O)c2ccc(C)cc2)OCCO3)c1`, for which the survival was 71%.
The figure for `O=C(CN(c1ccc(Cl)c(C(F)(F)F)c1)S(=O)(=O)c1ccccc1)Nc1cccnc1` is 64%; for `Cc1ccc2[nH]c3c(=O)n(CC(=O)N(CCN(C)C)Cc4ccccc4)ncc3c2c1` it is 99%.
On to `Fc1ccccc1Cn1c(-c2ccccc2)nc2ccccc21`, for which the survival was 1% (active).
`Cc1ccc2ccc3cc(C(=O)N4CCN(c5ccccc5F)CC4)nc3c2[nH]1`: the survival was 78%.
The result for `COC(=O)c1ccc(NC(=O)C2(S(=O)(=O)c3ccc(C)cc3)CC2)cc1` reads 133%; that for `COc1ccc(CNC(=O)CN2C(=O)COc3ccc(S(=O)(=O)Nc4ccccc4)cc32)cc1`, 87%.

Source of the values: PubChem BioAssay AID463173 (ICCB-Longwood Screening Facility, Harvard Medical School, 2010).
